Most compounds without a hit are left out; they make up all but 2.6% or so of the library.
PRMT1 FP inh – PRMT1 (human) inhibition, primary screen; recombinant PRMT1, activity-based probe fluorescence polarization; inhibition, % at 2.79 µM; 370,000 compounds, 1.3% hits; AID 652257;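 active = inhibition above about 21% made by adding two undisclosed values, limit read from the data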
Exocytosis inh – lytic granule exocytosis inhibition. TALL-104 LAMP-1 surface exposure, flow cytometry; cells stimulated with thapsigargin and PMA. inhibition, % at 10 µM. 360,000 compounds, 0.66% hits;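 active = inhibition above about 55%, limit read from the data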
NOD2-RIPK2 inh – NOD2-RIPK2 protein interaction inhibition | 360,000 compounds, 0.38% hits | inhibition, % at 4.98 µM | CHO BLA complementation NOD2-RIPK2, CCF4 ratio | O43353 | AID 624267; in the data active = inhibition above about 21%;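 also: 0% = vehicle only and 100% = reference blocker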
TLR4-MyD88 BLA – TLR4-MyD88 interaction inhibition in cells | O00206+Q99836 | HeLa CL3-4 TLR4/MyD88 BLA complementation, FRET ratio | AID 861 | inhibition, % at 8.4 µM | 200,000 compounds, 0.18% hits; in the data active = inhibition above about 25%;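 also: 0% = vehicle and 100% = reference inhibitor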
Target sequence (O00206 whole entry, looked up): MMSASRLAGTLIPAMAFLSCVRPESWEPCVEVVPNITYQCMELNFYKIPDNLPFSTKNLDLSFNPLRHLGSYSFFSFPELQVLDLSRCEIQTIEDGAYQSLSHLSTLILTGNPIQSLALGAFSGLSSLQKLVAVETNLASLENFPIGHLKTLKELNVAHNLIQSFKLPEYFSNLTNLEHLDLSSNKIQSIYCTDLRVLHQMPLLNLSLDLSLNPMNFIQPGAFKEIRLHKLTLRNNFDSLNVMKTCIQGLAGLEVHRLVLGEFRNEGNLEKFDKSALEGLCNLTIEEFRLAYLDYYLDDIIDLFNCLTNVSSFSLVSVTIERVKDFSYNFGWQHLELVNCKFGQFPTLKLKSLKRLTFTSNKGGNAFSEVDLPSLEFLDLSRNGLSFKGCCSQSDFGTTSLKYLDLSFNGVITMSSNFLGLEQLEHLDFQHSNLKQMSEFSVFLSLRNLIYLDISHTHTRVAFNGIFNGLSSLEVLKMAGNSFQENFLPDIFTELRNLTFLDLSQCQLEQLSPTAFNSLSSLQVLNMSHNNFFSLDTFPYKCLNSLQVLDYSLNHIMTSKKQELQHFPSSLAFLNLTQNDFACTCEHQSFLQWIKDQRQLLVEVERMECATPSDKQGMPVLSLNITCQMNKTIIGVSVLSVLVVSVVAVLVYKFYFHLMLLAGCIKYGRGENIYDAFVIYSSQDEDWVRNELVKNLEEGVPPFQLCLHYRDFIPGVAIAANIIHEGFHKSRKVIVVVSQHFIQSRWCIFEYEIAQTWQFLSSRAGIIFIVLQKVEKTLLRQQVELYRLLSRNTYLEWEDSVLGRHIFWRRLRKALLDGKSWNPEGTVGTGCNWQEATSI
Target sequence (Q99836 whole entry, looked up): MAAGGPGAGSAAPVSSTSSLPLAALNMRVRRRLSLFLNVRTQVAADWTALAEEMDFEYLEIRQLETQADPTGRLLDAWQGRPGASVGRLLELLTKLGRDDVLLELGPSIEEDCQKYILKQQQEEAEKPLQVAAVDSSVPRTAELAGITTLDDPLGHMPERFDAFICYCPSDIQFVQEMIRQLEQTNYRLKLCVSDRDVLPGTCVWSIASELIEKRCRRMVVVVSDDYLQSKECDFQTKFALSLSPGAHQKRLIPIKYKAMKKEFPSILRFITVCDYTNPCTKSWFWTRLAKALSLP
ABHD5 PLIN5 PPI – inhibitors of human ABHD5-perilipin-5 interaction; inhibition, % at 4 µM; Split G. princeps luciferase complementation, luminescence, 4 h; 360,000 compounds, 0.78% hits; AID 602281; Q00G26+Q8WTS1;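 active = inhibition above the mean inhibition across every tested compound plus 3 SD, cut at about 22% in these data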;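 also: 0% = DMSO only wells and the 100% control is not disclosed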
TLR9-MyD88 block – TLR9-MyD88 interaction inhibition; Q9NR96+Q99836; CHO BLA complementation TLR9-MyD88, CCF4 FRET ratio; inhibition, % at 4.98 µM; 340,000 compounds, 0.21% hits; AID 504734;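 active = inhibition above the mean over all tested compounds plus 3 SD, cut at about 21% in these data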;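 also: 0% = DMSO only wells and 100% = clavulanate BLA inhibitor control wells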
PRMT1 inh conf – confirmation of human PRMT1 inhibitors | shares compounds with PRMT1 FP inh | recombinant His-PRMT1, activity-based probe fluorescence polarization | inhibition, % at 2.79 µM | 3,300 compounds, 42% hits;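 active = mean inhibition across replicates above the hit cutoff derived for the earlier primary screen, cut at about 22% in these data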
Active calls of the source: *; . = no result given.

SMILES | PRMT1 FP inh | Exocytosis inh | NOD2-RIPK2 inh | TLR4-MyD88 BLA | ABHD5 PLIN5 PPI | TLR9-MyD88 block | PRMT1 inh conf
O=C1CCCN1CCC1CCN(C2CC(=O)N(c3ccc(F)cc3)C2=O)CC1 (stereo not given) | 47.6* | 3.6 | 2.6 | 0.0 | 12.3 | 0.2 | 7.0
O=C(O)CN1C(=O)/C(=C\C(Br)=C\c2ccccc2)SC1=S | 30.6* | -1.2 | -2.3 | . | -6.8 | -4.9 | 33.1*
O=C(O)c1cccc2c1C(=O)N(CC1CCCO1)C2 (stereo not given) | 2.5 | -1.1 | -2.5 | 8.8 | 5.7 | 6.2 | .
CCOC(=S)SCc1cn2ccc(C)cc2n1 | 41.7* | -2.8 | -2.0 | -1.9 | -18.7 | 5.6 | 26.4*
Cc1sc(NC(=S)NC(=O)c2ccccc2)c(C#N)c1C | 17.9 | -1.2 | -5.4 | 8.5 | -7.8 | -2.7 | .
CCCN(CCC)C1CC(=O)N(Cc2ccccc2)C1=O (stereo not given) | 76.5* | 6.8 | 2.6 | 4.5 | 14.9 | -4.7 | 23.6*
COc1cccc(OC(=O)c2ccccc2)c1OC(=O)c1ccccc1 | 1.0 | -3.8 | -0.2 | . | -4.7 | -7.6 | .
Cc1ccc(NC(=O)CSc2nc(N)cc(=O)[nH]2)cc1S(=O)(=O)N1CCCCC1 | 43.9* | -2.2 | 0.7 | . | -9.2 | 3.5 | -0.4
CCCS(=O)(=O)NC(=O)C1(C)CCN(C(=O)c2cc(C)oc2C)C1 (stereo not given) | -1.8 | 10.8 | -13.4 | . | 17.8 | . | .
O=C(CC1SC2=NCCN2C1=O)Nc1ccccc1 (stereo not given) | -1.1 | 0.6 | 5.3 | 3.6 | -4.3 | -3.0 | .
O=C(OCC(=O)c1ccco1)c1ccc2ncsc2c1 | 46.3* | -4.3 | 8.9 | 0.0 | -7.9 | 2.2 | 4.4
Cc1cccc(C(=O)Nc2cccc(C(=O)N/N=C/c3ccncc3)c2)c1 | -2.1 | -4.8 | 2.5 | -1.2 | 2.4 | 0.4 | .
Cc1ccccc1C(=O)N1CCN(C(=O)C(=O)c2cccc(C(F)(F)F)c2)CC1 | 1.1 | . | . | . | . | . | .
COc1cc(/C=C2\S/C(=N/S(=O)(=O)c3ccc(C)cc3)NC2=O)c([N+](=O)[O-])cc1OC | 26.9* | 0.6 | -8.0 | -3.3 | -9.6 | -1.3 | 1.6
O=C1C=C(N2CCOCC2)c2cccc3cccc1c23 | 102.3* | -6.7 | -14.8 | . | -11.4 | -12.8 | -2.1
Cc1cc(C)c(C(=O)/C=C/C=C/c2ccccc2)c(=O)[nH]1 | -1.8 | -0.5 | 2.7 | 12.0 | 0.5 | 12.7 | .
CCN1CCN(C(=S)c2ccc(Cl)c(Cl)c2)CC1 | 63.5* | -3.5 | -0.7 | 1.8 | -8.2 | -2.5 | 48.6*
Cc1ccc(-c2cc(-c3ccc(F)cc3)c(C#N)c(N)n2)o1 | 45.8* | -3.6 | -16.3 | -23.7 | 14.0 | 6.8 | 20.1
C=CCN1[C@H](C#N)[C@@H](c2ccc(Br)cc2)[C@H]1CO | -3.8 | . | . | . | . | . | .
Cc1ccc(-c2c(C#N)c(N)nc3c2CCCCC3)o1 | 6.5 | 0.7 | -8.2 | 10.4 | 6.2 | 6.4 | .
COc1cccc(CNC(=O)[C@H]2CCCN2C(=O)[C@H]2CCCN2C(=O)c2ccc(C)cc2)c1 | -4.5 | . | . | . | . | . | .
Cc1nn2c(=O)[nH]cnc2c1Cl | 2.3 | 0.9 | -0.9 | . | -2.8 | -3.1 | .
c1ccc(CNc2nc(-c3cccnc3)nc3ccccc23)cc1 | 3.7 | 8.4 | -4.7 | . | 5.6 | 8.3 | .
O=C(NN1C(=O)/C(=C/c2cccs2)SC1=S)c1ccncc1 | 12.7 | 0.8 | 4.6 | . | -16.8 | -2.5 | .
C(=C1/CCCC2=C1Nc1ncnn1C2c1ccccc1)/c1ccccc1 (stereo not given) | . | . | . | 3.7 | . | . | .
SMILES | PRMT1 FP inh | Exocytosis inh | NOD2-RIPK2 inh | TLR4-MyD88 BLA | ABHD5 PLIN5 PPI | TLR9-MyD88 block | PRMT1 inh conf
CC(=O)Nc1ccc(S(=O)(=O)NC2(C(F)(F)F)NC(=O)N(CC(C)C)C2=O)cc1 (stereo not given) | -1.1 | 4.3 | -11.4 | -1.8 | -3.9 | -4.7 | .
O=C(CN1CCN(c2ccc(O)cc2)CC1)NCC(=O)Nc1ccc(F)c(F)c1F | 36.5* | 3.0 | -14.0 | . | 18.9 | 8.6 | 1.7
Cc1ccc(C(=O)NCC(=O)NCC(=O)OCC(=O)c2ccc([N+](=O)[O-])cc2)cc1 | 62.6* | -1.2 | 8.9 | 12.7 | -15.2 | -10.5 | 43.5*
CC(C(=O)O)N1C(=O)C2C3CC(C2C1=O)C1C(c2ccccc2)c2sc(=O)[nH]c2SC31 (stereo not given) | 28.8* | 14.8 | -13.8 | -18.2 | 8.8 | -7.5 | 21.2*
CCc1ccc(NC(=O)COC(=O)/C=C/c2ccco2)cc1 | 28.4* | 5.6 | -6.7 | . | 9.5 | 4.9 | -1.3
Cc1ccc(-c2cc(-c3ccc(Cl)cc3)c(C#N)c(N)n2)o1 | 42.4* | 45.3 | -5.8 | -27.4 | 20.2 | 4.8 | 62.9*
C[C@H]1/C=C/CC(=O)N[C@@H](c2ccccc2)[C@@H](C)/C=C/CC(=O)N[C@H]1c1ccccc1 | -4.1 | . | . | . | . | . | .
Cc1ccc(S(=O)(=O)/N=C2/NC(=O)/C(=C/c3ccccc3)S2)cc1 | 2.5 | 4.6 | 0.1 | 0.2 | 9.2 | 1.0 | .
O=C1CSC(=S)N1N=Cc1c(O)ccc2ccccc12 | 35.0* | 8.5 | -8.4 | . | -6.7 | 2.4 | 33.4*
O=S1(=O)CC=C(CSC(=S)NC2CCS(=O)(=O)C2)C1 (stereo not given) | 26.4* | -1.0 | -12.8 | 2.6 | -30.1 | 12.1 | 91.2*
COc1ccc(-c2nnc(COc3ccc(Br)cc3C)o2)cc1 | 5.1 | -4.1 | 0.1 | . | 0.7 | . | .
O=C1C(=O)c2c(ccc3ccccc23)-c2ccccc21 | -1.4 | 16.9 | -4.7 | . | -28.6 | -2.0 | .
O=C(CN1C(=O)C2C3C=CC(C3)C2C1=O)OCC(=O)c1ccc([N+](=O)[O-])cc1 (stereo not given) | 50.0* | -11.7 | -23.6 | . | -27.0 | 3.3 | 42.3*
O=S(=O)(c1ccccc1)N1CCCc2nc(-c3ccccc3)ccc21 | 1.4 | . | . | . | . | . | .
O=C1NC[C@H](CC2CCCCC2)N(CCc2cc(C(F)(F)F)cc(C(F)(F)F)c2)C1=O | -0.3 | 16.1 | -16.0 | . | -5.7 | . | .
COc1ccc2[nH]c(C)c(CCN(Cc3cccs3)C(=S)Nc3ccccc3)c2c1 | 28.8* | 7.3 | 5.2 | 7.4 | -2.6 | -3.4 | 11.1
Cc1ccsc1/C=C/C1=Cc2c(sc(NC(=O)CSc3n[nH]c(N)n3)c2C#N)C(C)(C)C1 | 41.0* | 100.9* | 9.6 | -1.1 | -8.0 | 4.2 | 3.7
CCN(C(=O)c1ccncc1)c1c(N)n(Cc2ccccc2)c(=O)[nH]c1=O | -5.2 | 0.6 | -1.9 | . | 4.8 | 2.5 | .
COC(=O)c1cc(-c2ccccc2)c(=O)n2c1CCC2 | -5.3 | . | . | . | . | . | .

From PubChem
